# Measured values from paper PMC7862700, “An all-to-all approach to the identification of sequence-specific readers for epigenetic DNA modifications on cytosine”.
# What was measured:
# Assay in all cases: DAPPL (digital affinity profiling via proximity ligation, sequencing); 10 mM Tris-HCl pH 7.5, 50 mM NaCl, 1 mM DTT, 4% glycerol, room temperature, 30 min; GST-TFs on glutathione beads, 16-mer random dsDNA library, 0.1% formaldehyde crosslink after washing; high values mean tight binding
# [1] = molecular target: T1, FEV (Homo sapiens, UniProt Q99581 1-238); conditions: protein: recombinant; tags: N-terminal GST; dsDNA, one strand shown
# T1 sequence: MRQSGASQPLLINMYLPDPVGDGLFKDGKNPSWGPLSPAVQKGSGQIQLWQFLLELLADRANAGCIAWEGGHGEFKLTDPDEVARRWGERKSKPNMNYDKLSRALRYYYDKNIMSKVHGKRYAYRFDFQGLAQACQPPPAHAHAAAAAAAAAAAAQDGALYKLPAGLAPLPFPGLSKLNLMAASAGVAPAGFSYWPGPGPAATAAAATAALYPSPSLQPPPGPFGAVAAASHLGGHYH
# Procedure, shortened: (§1)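 Binding signal is defined as a hexamer's read frequency for one factor over its frequency for the tag-only sample. To obtain reads, GST-fused human transcription factors were expressed in yeast, captured on glutathione beads, barcoded with DNA and pooled with that sample. Pools met 200 nmole of a 16-mer random double-stranded DNA library in Tris/NaCl/DTT/glycerol buffer for 30 min at room temperature before washing, 0.1% formaldehyde crosslinking, proximity ligation (BsaI/T4 ligase, 1 h, 37 °C), PCR and Illumina NextSeq500 sequencing.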
# [2] = molecular target: ETV5 (Homo sapiens, UniProt P41161 1-510); conditions: protein: recombinant; tags: N-terminal GST; dsDNA, one strand shown
# Procedure, shortened: as §1
# [3] = molecular target: HSF1 (Homo sapiens, UniProt Q00613 1-529); conditions: protein: recombinant; tags: N-terminal GST; chain copies: 3; dsDNA, one strand shown
# Procedure, shortened: as §1
# [4] = molecular target: T2, SPIC (Homo sapiens, UniProt Q8N5J4 1-248); conditions: protein: recombinant; tags: N-terminal GST; dsDNA, one strand shown
# T2 sequence: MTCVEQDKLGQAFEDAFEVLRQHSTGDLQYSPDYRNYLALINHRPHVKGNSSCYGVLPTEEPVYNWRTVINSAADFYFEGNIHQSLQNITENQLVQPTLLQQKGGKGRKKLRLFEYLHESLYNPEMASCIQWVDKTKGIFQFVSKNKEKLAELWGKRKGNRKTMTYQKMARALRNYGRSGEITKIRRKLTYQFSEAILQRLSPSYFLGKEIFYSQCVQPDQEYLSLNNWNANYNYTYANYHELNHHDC
# Procedure, shortened: as §1
# [5] = molecular target: ELF4 (Homo sapiens, UniProt Q99607 1-663); conditions: protein: recombinant; tags: N-terminal GST; dsDNA, one strand shown
# Procedure, shortened: as §1
# [6] = molecular target: T3, ELK4 (Homo sapiens, UniProt P28324-2 1-405); conditions: protein: recombinant; tags: N-terminal GST; dsDNA, one strand shown
# T3 sequence: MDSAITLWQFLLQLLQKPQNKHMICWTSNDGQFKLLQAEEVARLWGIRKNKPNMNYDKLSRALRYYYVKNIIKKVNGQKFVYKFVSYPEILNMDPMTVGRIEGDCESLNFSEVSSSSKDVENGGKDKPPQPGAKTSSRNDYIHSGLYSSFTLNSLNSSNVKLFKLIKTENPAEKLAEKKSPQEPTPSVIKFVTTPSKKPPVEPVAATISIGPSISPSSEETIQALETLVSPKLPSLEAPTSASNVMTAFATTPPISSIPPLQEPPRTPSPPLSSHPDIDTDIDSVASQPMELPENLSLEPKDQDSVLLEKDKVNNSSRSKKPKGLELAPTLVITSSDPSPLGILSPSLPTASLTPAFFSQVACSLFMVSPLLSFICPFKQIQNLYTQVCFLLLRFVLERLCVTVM
# Procedure, shortened: as §1
# [7] = molecular target: T4, ETV2 (Homo sapiens, UniProt O00321 1-342); conditions: protein: recombinant; tags: N-terminal GST; dsDNA, one strand shown
# T4 sequence: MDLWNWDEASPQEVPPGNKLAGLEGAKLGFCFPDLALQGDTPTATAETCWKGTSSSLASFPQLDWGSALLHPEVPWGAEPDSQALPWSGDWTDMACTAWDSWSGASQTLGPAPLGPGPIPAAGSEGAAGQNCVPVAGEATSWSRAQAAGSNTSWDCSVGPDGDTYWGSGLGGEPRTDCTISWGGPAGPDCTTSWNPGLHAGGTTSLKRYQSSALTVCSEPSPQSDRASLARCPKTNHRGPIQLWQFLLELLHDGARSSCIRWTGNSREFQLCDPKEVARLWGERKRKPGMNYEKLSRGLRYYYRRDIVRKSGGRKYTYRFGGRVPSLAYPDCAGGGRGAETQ
# Procedure, shortened: as §1
# [8] = molecular target: T5, ELF3 (Homo sapiens, UniProt P78545 1-371); conditions: protein: recombinant; tags: N-terminal GST; dsDNA, one strand shown
# T5 sequence: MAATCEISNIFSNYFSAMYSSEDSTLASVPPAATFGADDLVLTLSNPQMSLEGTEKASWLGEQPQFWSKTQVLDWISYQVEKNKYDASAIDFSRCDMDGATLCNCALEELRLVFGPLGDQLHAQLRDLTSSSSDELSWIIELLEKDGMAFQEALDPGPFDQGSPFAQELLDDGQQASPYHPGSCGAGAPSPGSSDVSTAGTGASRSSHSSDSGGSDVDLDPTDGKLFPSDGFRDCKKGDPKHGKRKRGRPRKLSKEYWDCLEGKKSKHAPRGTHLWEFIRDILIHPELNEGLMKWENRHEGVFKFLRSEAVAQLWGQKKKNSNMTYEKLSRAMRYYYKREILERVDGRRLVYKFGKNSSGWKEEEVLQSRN
# Procedure, shortened: as §1
# [9] = molecular target: CRX (Homo sapiens, UniProt O43186 1-299); conditions: protein: recombinant; tags: N-terminal GST; dsDNA, one strand shown
# Procedure, shortened: as §1
# [10] = molecular target: ETV1 (Homo sapiens, UniProt P50549 1-477); conditions: protein: recombinant; tags: N-terminal GST; dsDNA, one strand shown
# Procedure, shortened: as §1
# [11] = molecular target: T6, ERF (Homo sapiens, UniProt P50548 1-548); conditions: protein: recombinant; tags: N-terminal GST; dsDNA, one strand shown
# T6 sequence: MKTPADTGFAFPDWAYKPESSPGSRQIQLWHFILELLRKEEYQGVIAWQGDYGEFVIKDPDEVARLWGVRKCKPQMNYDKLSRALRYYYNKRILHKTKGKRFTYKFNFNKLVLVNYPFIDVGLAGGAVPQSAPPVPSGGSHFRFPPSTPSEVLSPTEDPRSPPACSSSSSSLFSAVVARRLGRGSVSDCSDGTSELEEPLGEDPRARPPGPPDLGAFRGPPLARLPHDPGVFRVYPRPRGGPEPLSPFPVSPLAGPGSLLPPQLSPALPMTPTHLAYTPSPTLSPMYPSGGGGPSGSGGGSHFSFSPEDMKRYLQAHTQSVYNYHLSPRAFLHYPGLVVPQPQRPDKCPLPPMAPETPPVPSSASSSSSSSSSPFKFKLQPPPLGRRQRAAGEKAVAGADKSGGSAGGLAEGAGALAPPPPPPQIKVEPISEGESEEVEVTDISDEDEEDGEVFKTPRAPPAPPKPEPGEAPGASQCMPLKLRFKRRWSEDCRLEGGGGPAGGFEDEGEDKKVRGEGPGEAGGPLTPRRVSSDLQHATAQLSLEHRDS
# Procedure, shortened: as §1
# [12] = molecular target: T7, ETV3L (Homo sapiens, UniProt Q6ZN32 1-361); conditions: protein: recombinant; tags: N-terminal GST; dsDNA, one strand shown
# T7 sequence: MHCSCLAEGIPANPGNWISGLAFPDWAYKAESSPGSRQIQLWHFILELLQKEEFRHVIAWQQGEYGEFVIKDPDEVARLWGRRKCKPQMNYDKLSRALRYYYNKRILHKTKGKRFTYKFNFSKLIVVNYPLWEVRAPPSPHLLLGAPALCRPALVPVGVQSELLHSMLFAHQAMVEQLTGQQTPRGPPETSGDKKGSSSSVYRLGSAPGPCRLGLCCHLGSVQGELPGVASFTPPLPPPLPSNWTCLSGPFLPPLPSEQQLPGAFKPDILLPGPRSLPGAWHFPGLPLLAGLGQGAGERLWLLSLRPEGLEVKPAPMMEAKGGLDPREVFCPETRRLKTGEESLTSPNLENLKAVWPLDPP
# Procedure, shortened: as §1
# [13] = molecular target: T8, ETS2 (Homo sapiens, UniProt P15036 1-469); conditions: protein: recombinant; tags: N-terminal GST; dsDNA, one strand shown
# T8 sequence: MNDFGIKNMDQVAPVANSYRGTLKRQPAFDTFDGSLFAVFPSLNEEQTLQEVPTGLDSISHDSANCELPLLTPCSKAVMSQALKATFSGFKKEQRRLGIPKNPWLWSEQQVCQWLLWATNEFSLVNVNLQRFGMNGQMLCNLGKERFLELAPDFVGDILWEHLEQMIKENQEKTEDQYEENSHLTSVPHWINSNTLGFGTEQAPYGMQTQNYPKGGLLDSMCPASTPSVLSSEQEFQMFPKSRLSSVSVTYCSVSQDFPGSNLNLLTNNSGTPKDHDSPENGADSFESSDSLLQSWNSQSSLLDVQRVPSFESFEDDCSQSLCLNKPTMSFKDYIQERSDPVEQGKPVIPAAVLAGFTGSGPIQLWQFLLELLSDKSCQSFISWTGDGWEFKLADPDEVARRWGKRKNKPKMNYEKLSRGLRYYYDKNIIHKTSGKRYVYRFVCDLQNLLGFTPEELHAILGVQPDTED
# Procedure, shortened: as §1
# [14] = molecular target: T9, SPDEF (Homo sapiens, UniProt O95238 1-335); conditions: protein: recombinant; tags: N-terminal GST; dsDNA, one strand shown
# T9 sequence: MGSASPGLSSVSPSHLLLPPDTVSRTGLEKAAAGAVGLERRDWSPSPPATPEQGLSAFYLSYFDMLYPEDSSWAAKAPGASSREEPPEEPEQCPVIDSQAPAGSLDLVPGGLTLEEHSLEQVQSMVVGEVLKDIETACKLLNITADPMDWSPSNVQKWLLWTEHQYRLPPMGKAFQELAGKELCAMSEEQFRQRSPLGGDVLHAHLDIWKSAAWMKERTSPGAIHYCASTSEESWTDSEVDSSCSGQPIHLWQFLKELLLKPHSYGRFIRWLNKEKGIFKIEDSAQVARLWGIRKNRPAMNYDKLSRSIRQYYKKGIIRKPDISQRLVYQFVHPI
# Procedure, shortened: as §1
# [15] = molecular target: T10, ETV7 (Homo sapiens, UniProt Q9Y603 1-341); conditions: protein: recombinant; tags: N-terminal GST; dsDNA, one strand shown
# T10 sequence: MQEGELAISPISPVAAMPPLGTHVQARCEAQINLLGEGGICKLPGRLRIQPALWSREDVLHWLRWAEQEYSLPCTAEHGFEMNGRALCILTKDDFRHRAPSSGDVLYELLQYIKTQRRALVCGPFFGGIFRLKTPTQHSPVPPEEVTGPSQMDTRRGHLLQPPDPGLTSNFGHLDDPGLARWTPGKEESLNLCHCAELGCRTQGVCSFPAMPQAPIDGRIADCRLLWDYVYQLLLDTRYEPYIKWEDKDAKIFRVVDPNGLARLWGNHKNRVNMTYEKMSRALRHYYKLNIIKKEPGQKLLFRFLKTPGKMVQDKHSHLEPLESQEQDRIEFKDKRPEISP
# Procedure, shortened: as §1
# [16] = molecular target: T11, ELF5 (Homo sapiens, UniProt Q9UKW6-2 1-255); conditions: protein: recombinant; tags: N-terminal GST; dsDNA, one strand shown
# T11 sequence: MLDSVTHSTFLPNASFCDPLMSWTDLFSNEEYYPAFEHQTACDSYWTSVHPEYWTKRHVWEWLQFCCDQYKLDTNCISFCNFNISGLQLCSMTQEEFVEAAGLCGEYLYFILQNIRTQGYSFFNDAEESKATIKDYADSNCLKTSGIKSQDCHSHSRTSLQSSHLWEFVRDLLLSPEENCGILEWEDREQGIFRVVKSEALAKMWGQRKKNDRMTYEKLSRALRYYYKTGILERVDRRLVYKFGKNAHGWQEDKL
# Procedure, shortened: as §1
# [17] = molecular target: T12, ETV3 (Homo sapiens, UniProt P41162-2 1-143); conditions: protein: recombinant; tags: N-terminal GST; dsDNA, one strand shown
# T12 sequence: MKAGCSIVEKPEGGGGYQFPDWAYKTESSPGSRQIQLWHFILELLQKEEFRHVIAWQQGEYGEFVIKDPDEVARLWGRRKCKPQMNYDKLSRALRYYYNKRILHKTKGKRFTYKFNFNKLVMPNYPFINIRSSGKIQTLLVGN
# Procedure, shortened: as §1
# [18] = molecular target: ETV6 (Homo sapiens, UniProt P41212 1-452); conditions: protein: recombinant; tags: N-terminal GST; dsDNA, one strand shown
# Procedure, shortened: as §1
# ELF4, sequence (Q99607 whole entry): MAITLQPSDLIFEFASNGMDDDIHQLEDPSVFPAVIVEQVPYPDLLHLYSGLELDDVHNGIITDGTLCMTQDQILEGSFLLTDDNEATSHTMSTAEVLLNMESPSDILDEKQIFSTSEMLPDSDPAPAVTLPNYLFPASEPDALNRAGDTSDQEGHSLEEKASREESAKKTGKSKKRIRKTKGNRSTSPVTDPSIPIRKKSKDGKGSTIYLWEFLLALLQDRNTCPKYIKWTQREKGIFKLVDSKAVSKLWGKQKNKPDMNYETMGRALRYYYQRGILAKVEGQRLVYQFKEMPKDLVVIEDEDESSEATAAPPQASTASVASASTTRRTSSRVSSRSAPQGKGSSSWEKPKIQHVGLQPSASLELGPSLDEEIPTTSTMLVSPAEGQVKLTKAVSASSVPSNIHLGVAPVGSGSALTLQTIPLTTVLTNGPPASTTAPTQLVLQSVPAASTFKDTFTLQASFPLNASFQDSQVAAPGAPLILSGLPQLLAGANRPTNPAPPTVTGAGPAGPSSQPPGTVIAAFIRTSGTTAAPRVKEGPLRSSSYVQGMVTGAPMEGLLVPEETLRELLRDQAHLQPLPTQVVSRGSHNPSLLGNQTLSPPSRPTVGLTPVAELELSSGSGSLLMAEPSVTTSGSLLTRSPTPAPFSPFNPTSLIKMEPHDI
# HSF1, sequence (Q00613 whole entry): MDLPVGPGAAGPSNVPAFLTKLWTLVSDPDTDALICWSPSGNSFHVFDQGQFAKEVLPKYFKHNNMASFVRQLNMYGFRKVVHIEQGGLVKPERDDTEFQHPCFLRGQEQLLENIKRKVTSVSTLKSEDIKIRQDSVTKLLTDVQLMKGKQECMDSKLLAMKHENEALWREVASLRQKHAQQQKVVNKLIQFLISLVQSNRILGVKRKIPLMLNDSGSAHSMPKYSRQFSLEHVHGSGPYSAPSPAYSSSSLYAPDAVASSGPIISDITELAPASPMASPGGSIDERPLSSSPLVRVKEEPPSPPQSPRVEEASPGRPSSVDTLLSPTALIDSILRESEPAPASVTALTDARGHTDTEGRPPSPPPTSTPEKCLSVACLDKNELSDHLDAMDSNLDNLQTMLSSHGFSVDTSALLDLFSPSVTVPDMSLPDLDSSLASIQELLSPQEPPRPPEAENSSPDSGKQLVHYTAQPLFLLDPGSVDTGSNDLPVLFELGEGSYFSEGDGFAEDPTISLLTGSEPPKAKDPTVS
# CRX, sequence (O43186 whole entry): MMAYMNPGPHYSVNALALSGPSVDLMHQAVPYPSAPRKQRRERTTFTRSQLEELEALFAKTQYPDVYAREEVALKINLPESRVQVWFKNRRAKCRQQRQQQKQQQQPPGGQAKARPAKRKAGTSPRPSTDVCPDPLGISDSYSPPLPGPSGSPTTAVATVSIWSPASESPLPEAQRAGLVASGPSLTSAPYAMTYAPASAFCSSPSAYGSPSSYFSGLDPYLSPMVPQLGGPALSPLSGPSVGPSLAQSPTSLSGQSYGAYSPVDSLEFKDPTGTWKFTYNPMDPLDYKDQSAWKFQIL
# ETV5, sequence (P41161 whole entry): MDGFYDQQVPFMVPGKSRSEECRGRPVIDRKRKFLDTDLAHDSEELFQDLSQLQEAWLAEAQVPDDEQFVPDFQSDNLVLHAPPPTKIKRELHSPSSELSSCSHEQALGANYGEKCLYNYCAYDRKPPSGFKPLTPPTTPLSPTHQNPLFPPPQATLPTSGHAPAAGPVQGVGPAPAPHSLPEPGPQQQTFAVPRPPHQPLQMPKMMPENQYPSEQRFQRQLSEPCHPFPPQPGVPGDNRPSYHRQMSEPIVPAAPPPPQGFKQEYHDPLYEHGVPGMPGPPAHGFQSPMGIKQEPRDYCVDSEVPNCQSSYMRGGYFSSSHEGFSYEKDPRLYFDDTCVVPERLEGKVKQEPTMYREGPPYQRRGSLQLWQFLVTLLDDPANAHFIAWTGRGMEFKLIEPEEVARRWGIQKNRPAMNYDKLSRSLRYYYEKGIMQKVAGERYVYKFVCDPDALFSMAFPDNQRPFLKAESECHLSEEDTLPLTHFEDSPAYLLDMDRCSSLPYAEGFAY
# ETV6, sequence (P41212 whole entry): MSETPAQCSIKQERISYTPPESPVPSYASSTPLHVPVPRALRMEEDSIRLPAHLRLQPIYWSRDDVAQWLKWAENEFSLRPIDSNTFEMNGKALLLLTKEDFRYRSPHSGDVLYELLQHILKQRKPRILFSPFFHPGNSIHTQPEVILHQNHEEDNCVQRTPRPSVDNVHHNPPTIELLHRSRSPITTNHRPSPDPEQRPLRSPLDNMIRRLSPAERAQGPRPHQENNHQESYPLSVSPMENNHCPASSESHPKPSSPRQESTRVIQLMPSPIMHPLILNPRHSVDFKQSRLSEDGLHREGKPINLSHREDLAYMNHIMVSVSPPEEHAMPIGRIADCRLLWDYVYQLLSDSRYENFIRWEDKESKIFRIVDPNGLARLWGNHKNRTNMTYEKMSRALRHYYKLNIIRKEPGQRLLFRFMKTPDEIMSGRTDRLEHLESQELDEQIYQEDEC
# ETV1, sequence (P50549 whole entry): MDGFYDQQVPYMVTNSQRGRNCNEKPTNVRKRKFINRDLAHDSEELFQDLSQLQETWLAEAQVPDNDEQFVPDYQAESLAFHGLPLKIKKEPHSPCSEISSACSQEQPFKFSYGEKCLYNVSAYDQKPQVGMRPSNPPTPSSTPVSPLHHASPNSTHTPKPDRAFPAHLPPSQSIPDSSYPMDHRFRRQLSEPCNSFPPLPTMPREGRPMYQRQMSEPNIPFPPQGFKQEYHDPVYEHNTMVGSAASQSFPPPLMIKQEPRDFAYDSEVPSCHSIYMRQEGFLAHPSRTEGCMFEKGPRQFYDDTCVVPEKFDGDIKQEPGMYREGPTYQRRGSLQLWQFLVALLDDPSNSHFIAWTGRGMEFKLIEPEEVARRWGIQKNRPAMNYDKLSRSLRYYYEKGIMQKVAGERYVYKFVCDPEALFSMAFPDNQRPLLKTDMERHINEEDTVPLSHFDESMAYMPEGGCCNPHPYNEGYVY
sequence,measurement,setting,value
AGTATC,binding signal,[1],"1.12 fold enrichment (6-mer frequency, TF over GST control)"
same,binding signal,[2],"1.18 fold enrichment (6-mer frequency, TF over GST control)"
same,binding signal,[3],"1.03 fold enrichment (6-mer frequency, TF over GST control)"
same,binding signal,[4],"1.14 fold enrichment (6-mer frequency, TF over GST control)"
same,binding signal,[5],"1.12 fold enrichment (6-mer frequency, TF over GST control)"
same,binding signal,[6],"1.1 fold enrichment (6-mer frequency, TF over GST control)"
same,binding signal,[7],"1.26 fold enrichment (6-mer frequency, TF over GST control)"
same,binding signal,[8],"1.16 fold enrichment (6-mer frequency, TF over GST control)"
same,binding signal,[9],"1.03 fold enrichment (6-mer frequency, TF over GST control)"
same,binding signal,[10],"1.07 fold enrichment (6-mer frequency, TF over GST control)"
same,binding signal,[11],"1.12 fold enrichment (6-mer frequency, TF over GST control)"
same,binding signal,[12],"1.09 fold enrichment (6-mer frequency, TF over GST control)"
same,binding signal,[13],"1.18 fold enrichment (6-mer frequency, TF over GST control)"
same,binding signal,[14],"1.14 fold enrichment (6-mer frequency, TF over GST control)"
same,binding signal,[15],"1.13 fold enrichment (6-mer frequency, TF over GST control)"
same,binding signal,[16],"1.23 fold enrichment (6-mer frequency, TF over GST control)"
same,binding signal,[17],"1.13 fold enrichment (6-mer frequency, TF over GST control)"
same,binding signal,[18],"1.19 fold enrichment (6-mer frequency, TF over GST control)"
